# Compounds with a hit are over-represented: about 6.2% of the library has one in this group of screens.
# KB-V1 MDR tox: KB-V1 MDR subline cytotoxicity; KB-V1 MDR cells viability, CellTiter-Glo, 72 h; Potency, µM (highest dose often 46.1 µM), hits mostly cytotoxic; actives 3.4% (n = 400,000); also: % is scaled to controls: 0 for no effect and ±100 for the full control effect; nearly all actives have a fitted effect of over 60% in size
#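 In this primary screen, KB-V1 cells overexpressing P-gp are incubated with library compounds (lowest to highest concentration) for 72 h at 37 degrees C before a luminescent ATP viability read.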
# HT1080 IDH1KD tx: HT-1080 IDH1 knockdown cell toxicity (counter line); HT-1080 IDH1 knockdown viability, ATP luminescence, 48 h; Potency, µM (highest dose often 46.1 µM), without a hit: at the highest dose activity, negative = toxicity, usual class: cytotoxic; actives 2% (n = 360,000);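 also: 0% = DMSO wells and -100% = cell-free medium wells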
#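 IDH1KD HT-1080 cells, 750/well, RPMI + 5% FBS; compound pinned after 2 h settling; 48 h, 37 °C; CellTiter-Glo luminescence; % activity normalised to DMSO and no-cell wells; curves fitted, classed by r2 and efficacy.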
# KB-3-1 cytotox: kills parental KB-3-1 adenocarcinoma cells; KB-3-1 viability, CellTiter-Glo ATP luminescence, 72 h; Potency, µM (doses to about 46.1 µM), most hits filed as cytotoxic; actives 1.4% (n = 400,000); AID 1347075; also: % is scaled to controls: 0 for no effect and ±100 for the full control effect; nearly all actives have a fitted effect of over 60% in size
#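 Luminescent ATP read-out (CellTiter-Glo) measures survival of drug-naive KB-3-1 cells after 72 h compound exposure at 37 °C. Titration series was screened from lowest to highest concentration, with DMSO vehicle plates as background controls.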
# ATXN2 expr inh: reduces ATXN2 reporter expression in HEK-293 cells | HEK-293 ATXN2-luciferase reporter, luminescence, 24 h | AID 1745845 | Potency, µM (highest dose often 57 µM), without a hit: at the highest dose activity change, negative = inhibition, hits mostly inhibitors | actives 0.72% (n = 360,000); also: % is scaled to controls: 0 for no effect and ±100 for the full control effect; nearly all actives have a fitted effect of over 55% in size
#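 ATXN2-luciferase reporter cells (luciferase flanked by upstream and downstream ATXN2 gene portions) were treated 24 h at 37 °C with compounds at up to 57 uM. SteadyGlo luminescence gave expression; GF-AFC fluorescence gave viability.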
# HT1080NT lethal: kills 2HG-producing HT-1080-NT fibrosarcoma cells; Potency, µM (series often up to 46.1 µM), without a hit: at the top dose activity, negative = less viability, most hits filed as cytotoxic; HT-1080-NT fibrosarcoma viability, CellTiter-Glo ATP luminescence, 48 h; actives 1.6% (n = 360,000); AID 686970;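 also: NT is the 2HG producing partner of a matched IDH1 knockdown line; 0% = DMSO-treated cells and -100% = media-only wells without cells; nearly all actives have a fitted effect of over 55% in size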
#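 Viability of the 2HG-overproducing fibrosarcoma line after 48 hours of compound exposure at 37 degrees C was determined by luminescence with CellTiter-Glo, and concentration-effect curves were then fitted and categorized.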
# S2 tox: viability counter-screen for ATXN expression inhibitors; S2 cells (HEK-293 line with an ATXN2-luciferase reporter) viability, CellTiter-Fluor protease fluorescence, 24 h; actives 0.49% (n = 400,000); AID 651635; Potency, µM (titrated, usually from 56.7 µM), usual class: cytotoxic; also: nearly all actives have a fitted effect of over 40% in size
# The depositor's hits bear a star; i = inactive; ? = inconclusive; . = no result shown. Calls follow the shape of the dose curve; as a rule, active = well fitted curve in the direction sought with a large enough effect; inconclusive = small, poorly fitted or top-dose-only effect, or another doubt; inactive = no such curve, though single readings can be large; an effect the other way counts as inactive or inconclusive. Potency is read from the fitted curve at half-maximal effect.
SMILES,KB-V1 MDR tox,HT1080 IDH1KD tx,KB-3-1 cytotox,ATXN2 expr inh,HT1080NT lethal,S2 tox
COc1cc(CNc2ccc(N3CCN(C(C)=O)CC3)cc2)ccc1OCc1ccc(F)cc1,i,?,i,-29%,23µM*,?
COC(=O)c1sccc1NC(=O)Cc1ccc(OC)c(OC)c1,i,-4%,i,16%,-5%,i
N#Cc1ccccc1Cn1cc(/C=C/[N+](=O)[O-])c2ccccc21,?,23µM*,?,?,23µM*,.
Cc1ccc2c(/C=C/c3c[nH]c4ccccc34)ccnc2c1C,7.3µM*,.,16µM*,.,.,.
COc1ccccc1N1CCN(c2ncnc3n[nH]c(Br)c23)CC1,?,18µM*,?,-29%,?,?
CCOc1cccc(C2C(C(=O)c3ccc(C)o3)=C(O)C(=O)N2Cc2ccccc2)c1 (stereo not drawn),8.2µM*,15%,i,7%,13%,i
COc1ccc2c(CC(=O)Nc3ccc(C)cc3)coc2c1,i,.,i,14%,.,i
O=C(CCl)NC(Cc1ccccc1)C(=O)OCC(=O)c1ccc(-c2ccccc2)cc1 (stereo not drawn),i,?,i,-22%,-25%,15µM*
O=C(NC1CCCCC1)C(c1ccccc1F)n1c(=O)c(-c2cc3ccccc3[nH]2)nc2ccccc21 (stereo not drawn),?,?,?,.,-24%,.
Cc1nn(Cc2ccc(C(=O)Nc3nccs3)cc2)c(C)c1Cl,21µM*,-3%,16µM*,-12%,2%,i
C=Cc1ccc(Cn2c(C(=O)O)c(CNC3CCCCC3)c3ccc(OC)cc32)cc1,i,.,i,16%,.,?
COc1cc(C2CC(=O)Nc3cc(C)c(C)cc32)cc(OC)c1OC (stereo not drawn),16µM*,?,9.2µM*,-20%,?,i
CCc1sc(-c2cc3ccc(O)cc3oc2=O)nc1-c1ccc(C)cc1,?,.,i,.,.,.
COc1ccc(N2CC(NC(=O)COc3cccc(C)c3)CC2=O)cc1OC (stereo not drawn),i,.,i,-10%,.,i
CCOC(=O)c1ccc(OCC2c3cc(OC)c(OC)cc3CCN2C(=O)Cc2ccc(OC)c(OC)c2)cc1 (stereo not drawn),i,.,i,-3%,.,i
Cc1ccc(OCc2ccc(C(=O)NCc3cccnc3)cc2)cc1C,?,18µM*,?,.,?,i
COC(=O)c1cccc(NC2=NS(=O)(=O)c3ccccc32)c1,?,.,i,12%,.,i
O=C(NCc1ccccc1)C(=O)NCC1COc2ccccc2O1 (stereo not drawn),5.2µM*,10µM*,i,-14%,16µM*,?
COc1ccc(C(OCC(O)CNCCc2ccccc2)c2ccc(OC)cc2)cc1 (stereo not drawn),16µM*,23µM*,?,?,23µM*,?
O=C(O[C@H]1[C@H](Cc2ccccc2)NS(=O)(=O)[C@H]2C[C@@H]3C=C[C@]12O3)c1ccccc1Br,i,.,i,.,.,.
CCC(=O)Nc1nc(C)c(-c2csc(Nc3cccc(O)c3)n2)s1,?,0.46µM*,?,.,?,?
Cc1cc(Br)cn2c(Cc3ccsc3)c(-c3ccc(F)cc3)nc12,i,-13%,i,-3%,-19%,?
CCN(CC)S(=O)(=O)c1cnccc1N1CCN(c2cccc(Cl)c2)CC1,i,-20%,10µM*,-26%,-10%,i
N#C/C(=C/c1ccc(N2CCCCC2)o1)C(=O)Nc1ccc(Cl)cc1,i,12%,i,38%,5%,i
CCCn1nc(C(=O)Nc2nc(-c3ccccn3)cs2)c2ccccc2c1=O,i,?,?,22µM*,?,i
SMILES,KB-V1 MDR tox,HT1080 IDH1KD tx,KB-3-1 cytotox,ATXN2 expr inh,HT1080NT lethal,S2 tox
N#CC1=C(N)Oc2cc(O)ccc2C1c1cccs1 (stereo not drawn),i,-20%,i,5%,-17%,i
C/C(=N\NC(=O)c1cccc(N/N=C(\C)c2cc(O)ccc2O)c1)c1cc(O)ccc1O,?,18µM*,?,?,23µM*,?
COc1cccc(C(=O)N2CCCC(c3nc(SCCN4CCOCC4)ncc3C)C2)c1 (stereo not drawn),.,.,.,.,.,i
CN(C)c1ccc(/C=C/C=C2/SC(=S)N(c3ccccc3)C2=O)cc1,?,-20%,i,2%,2%,16µM*
CC1=C([N+](=O)[O-])C(c2ccc3c(c2)OCO3)N(C)C(=O)N1C (stereo not drawn),i,-3%,i,-21%,9%,i
CCc1cccc(NC(=O)CCNS(=O)(=O)c2ccc3c(c2)CCN3C(C)=O)c1,i,.,i,-15%,.,i
O=C(Nc1ccc2c(c1)CCC2)c1ccc(F)c(S(=O)(=O)N2CCOCC2)c1,3.3µM*,-15%,?,8%,-1%,i
CC(C)C[C@H](NC(=O)c1[nH]cnc1C(=O)N[C@@H](C)c1ccccc1)C(=O)OC(C)(C)C,i,?,?,?,?,25µM*
Cc1ccc(NC(=S)N(CCCN2CCC(C)CC2)Cc2ccco2)cc1C,23µM*,-25%,i,-27%,-9%,i
COC(=O)c1sc(-c2ccccc2)cc1NC(=O)c1cccc(F)c1,i,.,i,.,.,.
CCc1nnc(NC(=O)c2cc(=O)c3cc(C)ccc3o2)s1,i,.,?,1%,.,i
CCN(CC)c1ccc2cc(NC(=O)CCC(=O)O)c(=O)oc2c1,i,0%,i,7.9µM*,-3%,.
COc1ccccc1-c1ccnc(-n2ncc(C(=O)N[C@H]3CCCCNC3=O)c2C2CC2)n1,.,.,.,.,.,i
O=C1Nc2ccccc2-n2nnnc2C1N1CCN(c2ccccn2)CC1 (stereo not drawn),?,5%,i,.,4%,.
COc1ccc(-c2csc3nc(C)nc(N4CCC(C)CC4)c23)cc1OC,?,?,?,74%,18µM*,i
CC(=O)Nc1cc(C(=O)OC(C(=O)c2ccccc2)c2ccccc2)ccc1C (stereo not drawn),16µM*,-2%,i,13%,-2%,i

# Compound activity deposited in PubChem by National Center for Advancing Translational Sciences (NCATS).
